Compounds without any hit were thinned out: in the full panel of roughly 83,000, 20% have a hit.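 For each line, cells grew in 96-well plates with the test compound present at a single concentration for 48 hours.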 A number with no mark means an inactive call. Active and inactive are the calls of the source. How the source made its calls: active means growth percent below 10; inactive means the rest.
What was measured:
Test in all cases: NCI-60 one-dose screen, 48 h (100 = growth as untreated, 0 = no growth, -100 = all killed)
Conditions in all cases: 10 µM unless noted
HCT-15 colon = system: HCT-15 colon
HT29 colon = system: HT29 colon
SNB-75 CNS = system: SNB-75 CNS
SNB-19 CNS = system: SNB-19 CNS
U251 CNS = system: U251 CNS
PC-3 prostate = system: PC-3 prostate
SK-MEL-5 melanoma = system: SK-MEL-5 melanoma
UACC-62 melanoma = system: UACC-62 melanoma
LOX IMVI melanoma = system: LOX IMVI melanoma
SK-MEL-28 melanoma = system: SK-MEL-28 melanoma
SK-MEL-2 melanoma = system: SK-MEL-2 melanoma
EKVX NSCLC = system: EKVX NSCLC
SN12C renal = system: SN12C renal
UO-31 renal = system: UO-31 renal
TK-10 renal = system: TK-10 renal
ACHN renal = system: ACHN renal
CAKI-1 renal = system: CAKI-1 renal
A498 renal = system: A498 renal
CCRF-CEM leukemia = system: CCRF-CEM leukemia
MOLT-4 leukemia = system: MOLT-4 leukemia

Row | Structure (SMILES) | growth (HCT-15 colon) [%] | growth (HT29 colon) | growth (SNB-75 CNS) | growth (SNB-19 CNS) [%] | growth (U251 CNS) [%] | growth (PC-3 prostate) [%] | growth (SK-MEL-5 melanoma) | growth (UACC-62 melanoma) | growth (LOX IMVI melanoma) | growth (SK-MEL-28 melanoma) [%] | growth (SK-MEL-2 melanoma) [%] | growth (EKVX NSCLC) [%] | growth (SN12C renal) [%] | growth (UO-31 renal) | growth (TK-10 renal) [%] | growth (ACHN renal) | growth (CAKI-1 renal) [%] | growth (A498 renal) [%] | growth (CCRF-CEM leukemia) | growth (MOLT-4 leukemia)
1 | COc1cc(C2CC(c3ccc(Cl)cc3)=NN2C(C)=O)ccc1Oc1ccnc2cc(Cl)ccc12 (stereo not given) | 91.9 | 28.2% | 33.2% | 70.7 | 43.8 | 58.3 | 67.8% | 60.5% | 37.9% | 55.1 | 67.2 | 51.9 | 70.9 | 57.5% | 37.4 | 18.8% | 26.1 | 69 | 87.1% | 97.4%
2 | O=C(Nc1ccccc1)c1cc2ccccc2s1 | 63.9 | 104% | 92.9% | 99.7 | 89.4 | 82 | 56.7% | 67.1% | 83.4% | 107 | 72.2 | 85.5 | 91.4 | 71.2% | 98.7 | 94.2% | 78.8 | 91.7 | 44.3% | 83.3%
3 | CCN(CC)CCCC(C)Nc1c(-c2ccccc2)cnc2cc(Cl)ccc12 (stereo not given) | 29.5 | -33.5% (active) | 132% | 101 | 58.1 | 64.5 | 55.3% | 97.2% | 19.2% | 15.3 | 35.1 | 83.4 | 74.1 | 50.3% | 59.8 | 93% | 85.8 | 60 | 62.1% | 48.5%
4 | CC(C)(C)[Si](C)(C)OC1[C@@H](O[Si](C)(C)C(C)(C)C)[C@@H](CNC(=O)NC(=O)NC(=O)CCl)O[C@H]1n1cnc2c(NC(=O)Nc3ccccc3)ncnc21 (stereo not given in full) | 79 | -11.4% (active) | 80.2% | 99.5 | 29.7 | 11.3 | 86.6% | 87.7% | -74.5% (active) | 105 | 84.9 | 86.3 | 54.6 | -94.9% (active) | 97.2 | -12.9% (active) | 76.2 | 88.7 | -30.4% (active) | 4.05% (active)
5 | NC(=O)N/N=C\c1ccc([N+](=O)[O-])o1 | 92.5 | 111% | 84.3% | 113 | 93 | 85.2 | 107% | 103% | 91.5% | 106 | 114 | 75.2 | 104 | 85.2% | 113 | 98.8% | 86.9 | 90.1 | 19.9% | 103%
6 | O=C1C(Cl)=C(Nc2cccc3ccccc23)C(=O)c2ccccc21 | 70 | 90.3% | 81.6% | 92.6 | 75.6 | 43 | 60.9% | 55.1% | 32.7% | 91.4 | 79.1 | 74.4 | 80.1 | 58.5% | 95.4 | 68.2% | 25.4 | 77.5 | 65.4% | 64.9%
7 | CCCC(CCC)(C(N)=O)C(=O)O | 105 | 101% | 104% | 112 | 106 | 121 | 110% | 106% | 93.5% | 113 | 120 | 105 | 102 | 92.2% | 115 | 103% | 95.3 | 104 | 103% | 113%
8 | O=S1(=O)NCCN1CCNc1nccc(-c2c(-c3cccc(O)c3)nc3sccn23)n1 | 127 | 71.6% | 73.3% | 122 | 120 | 78.5 | 94.4% | 6.31% (active) | 55% | 31.3 | 72.1 | 111 | 95.2 | 116% | 130 | 97% | 80.8 | 118 | 88.1% | 110%
9 | COc1cccc(-c2nc3sccn3c2-c2ccnc(NCCN3CCCNS3(=O)=O)n2)c1 | 97.1 | 45.2% | 88.4% | 127 | 112 | 94.4 | 80.8% | 9.99% (active) | 35% | 44.1 | 86.3 | 110 | 60.8 | 70.7% | 115 | 48.4% | 44.6 | 108 | 68.1% | 87.5%
10 | COc1cc(C2CC(c3ccc(Cl)cc3)=NN2C(C)=O)ccc1Oc1nc2c(c(=O)n(C)c(=O)n2C)n1C (stereo not given) | 88.5 | 73.8% | 75% | 59.8 | 80.7 | 75.6 | 55.6% | 75.9% | 64.5% | 86.6 | 105 | 83.6 | 50.3 | 76.3% | 110 | 87.2% | 81.5 | 77.4 | 80.5% | 62.6%
11 | Cc1ccc(C(=O)CC(=O)C(F)(F)C(F)(F)C(F)(F)F)s1 | 105 | 110% | 96% | 104 | 108 | 92.8 | 106% | 96.6% | 104% | 110 | 113 | 94.6 | 96.4 | 74.9% | 118 | 110% | 99.2 | 112 | 103% | 109%
12 | Clc1cc(Cl)cc(-c2cnc3nonc3n2)c1 | 64.4 | 92.8% | 99% | 93.4 | 106 | 90.9 | 107% | 83.1% | 95% | 91.5 | 98.5 | 102 | 99.4 | 62.3% | 79.9 | 72.6% | 93.5 | 100 | 50.5% | 92.9%
13 | CC1=CC(=O)OC1C/C=C(\C)CCC1[C@@]2(C)CCC[C@@](C)(C(=O)O)C2CC[C@@]1(C)O (stereo not given in full) | 14.1 | 86.8% | 74% | 53.3 | 35.4 | 59.1 | -23.8% (active) | 15.4% | 97.3% | 26.7 | 16.5 | 38.8 | 41 | 32.2% | 53.6 | 26.1% | 32.9 | 52.7 | 70.2% | 114%
14 | COc1cc(C2CC(c3ccc(Cl)cc3)=NN2C=O)ccc1Oc1ccnc2cc(Cl)ccc12 (stereo not given) | 85.7 | 58% | 7.19% (active) | 72.6 | 72.5 | 66.8 | 51% | 74.6% | 74.2% | 74.4 | 86.7 | 59 | 77.3 | 80.8% | 83 | 41% | 58.5 | 62.6 | 68.8% | 62%
15 | O=C(Cc1ccc([N+](=O)[O-])cc1)Oc1ccccc1 | 104 | 104% | 102% | 103 | 107 | 93.1 | 105% | 101% | 107% | 112 | 102 | 128 | 106 | 77% | 104 | 110% | 117 | 107 | 99.3% | 108%
